Experimental data reported in PubChem BioAssay (NCATS).
Records with an inconclusive call do not appear. Entries that show only a call come without a potency. Active and inactive are the calls of the source. Calls follow the shape of the dose curve; as a rule, active = well fitted curve in the direction sought with a large enough effect; inconclusive = small, poorly fitted or top-dose-only effect, or another doubt; inactive = no such curve, though single readings can be large; an effect the other way counts as inactive or inconclusive.

Legend:
[1] = biological target: Aldehyde dehydrogenase, mitochondrial (Homo sapiens) (UniProt P05091); test: qHTS for Inhibitors of the Aldehyde Dehydrogenase Family (ALDH2) Primary screen (AID 2061308); details: ALDH2 enzyme inhibition qHTS, 1536-well; series mostly up to 56 µM; also: nearly all actives have a fitted effect of over 55% in size
[2] = biological target: Retinaldehyde dehydrogenase 3 (Homo sapiens) (UniProt P47895); test: qHTS for Inhibitors of the Aldehyde Dehydrogenase Family (ALDH1A3) Primary screen (AID 2061315); details: ALDH inhibition qHTS; series mostly up to 56 µM

SMILES	Potency [1]	Potency [2]
Cc1ccc(OCCn2c(CCNC(=O)c3cccc4cc[nH]c34)nc3ccccc32)cc1	inactive	inactive
O=C1CCCC2=C1C(c1[nH]ncc1Cl)N=C(Nc1nc3c(Cl)cccc3o1)N2 (configuration not stated)	inactive	inactive
O=C(NCCc1nc2ccccc2n1CCOc1ccccc1[N+](=O)[O-])C1CCCCC1	inactive	inactive
Cn1ccc2cc(-c3ccc4ncnc(NCc5cccnc5)c4c3)ccc21	inactive	inactive
C=CC(C)(C)c1[nH]c2ccccc2c1C[C@@H]1NC(=O)[C@H](C)NC1=O	inactive	inactive
CN1CCN(Nc2nn3c(=O)c4ccccc4nc3s2)CC1	inactive	inactive
COc1cc(NC(=O)C(OC(=O)CNC(=O)c2ccccc2)c2ccccc2)c(OC)cc1Cl (configuration not stated)	inactive	inactive
CCCCNC(=O)c1ccc2c(c1)ncn2-c1cccc(C)c1	inactive	inactive
Brc1ccc(-c2csc(N3CCOCC3)n2)cc1	inactive	inactive
Cc1noc(C)c1-c1ccc2ncnc(NCC3CCCCN3C)c2c1 (configuration not stated)	inactive	inactive
Cc1cccc(Nc2nn3c(=O)c4ccccc4nc3s2)c1	inactive	inactive
c1cncc(-c2ccc3ncnc(NCc4cccs4)c3c2)c1	inactive	inactive
CCn1c2cc(C)sc2c2cnn(Cc3ccccc3F)c(=O)c21	inactive	inactive
COc1ccc(C2=Nn3c(nnc3-c3ccccc3Cl)SC2)cc1OC	inactive	inactive
CC(=O)Nc1ccc(S(=O)(=O)Nc2cccc3cccnc23)cc1	inactive	inactive
Cc1nc(C)c(-c2ccc3ncnc(N(C)Cc4sccc4C)c3c2)s1	inactive	inactive
